# According to publication PMC7819943, “Rice protein-binding microarrays: a tool to detect cis-acting elements near promoter regions in rice”:
# In all, about 68,000 sequences were measured (“fluorescence intensity (a.u.)”: median about 9,100, highest 2% from about 16,000 on). For the sample, the highest values were picked, then their nearest neighbours and some sequences at random.
# Molecular target: OsWRKY34 (Oryza sativa, UniProt Q0JBA9 1-250)
# Test: protein-binding microarray (RPBM); PBS, 2% BSA, 51.3 ng/ul salmon testes DNA, 50 uM zinc acetate, 200 nM TF, 25 C, 1 h; high values mean tight binding
# Conditions: protein: recombinant; tags: N-terminal polyhistidine and DsRed monomer fusion (pET32a); label: CyDye5-dUTP incorporated in the synthesized complementary strand; 3' TTTTT single-stranded linker to array surface; dsDNA, one strand shown
# Procedure, shortened: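 Transcription factors were each fused at the N-terminus to a polyhistidine tag plus DsRed and expressed in E. coli BL21-CodonPlus before Ni–NTA purification. Binding to a double-stranded custom Agilent array was carried out with 200 nM protein at 25 °C for 1 h in PBS, 2% BSA, salmon testes DNA and 50 µM zinc acetate. The binding signal is per-feature fluorescence intensity, in arbitrary units, on an Axon 4000B scanner.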
# OsWRKY34, sequence (Q0JBA9 entry or part of it): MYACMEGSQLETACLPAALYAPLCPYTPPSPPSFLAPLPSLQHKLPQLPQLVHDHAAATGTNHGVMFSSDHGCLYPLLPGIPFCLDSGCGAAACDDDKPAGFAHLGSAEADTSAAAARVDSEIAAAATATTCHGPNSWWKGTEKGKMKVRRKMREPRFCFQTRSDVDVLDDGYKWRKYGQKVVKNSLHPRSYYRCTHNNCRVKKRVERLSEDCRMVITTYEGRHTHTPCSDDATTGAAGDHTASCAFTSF
row,Sequence,binding signal
1,CAGATTGTTTTCCATGATTCTTAGCCTCTCTGATGTTTGACGGAGTCACCTAGTGCAG,9640 fluorescence intensity (a.u.)
2,CGGGGTGGGAGCAGGGGTCGCGCGGCGGGGTGCGGCCATGCGGAGTCACCTAGTGCAG,10100 fluorescence intensity (a.u.)
3,GGCTTCATCACAGCATCCATCGCCGCCGGCCACCACCACCCGGAGTCACCTAGTGCAG,12700 fluorescence intensity (a.u.)
4,GCCGGCGGCAGGGTGGGGCGGGGACGCCTGCCGGCGTCGGCGGAGTCACCTAGTGCAG,9860 fluorescence intensity (a.u.)
5,TGAGTTTTTGTTTGTATTGTTTGACTACTCGTCTTATTCACGGAGTCACCTAGTGCAG,10400 fluorescence intensity (a.u.)
6,TATATCTCGTGGTTTGTGGGTTCTTTTCACTTGTTCAGTGCGGAGTCACCTAGTGCAG,14000 fluorescence intensity (a.u.)
7,AAAGTTTTTTGTCGTTGTTTGTTTTCCAGTATTTGCTTTTCGGAGTCACCTAGTGCAG,18000 fluorescence intensity (a.u.)
8,TCCCACCCGTTTTTATTTTTCTCGGTGGTTAACTTATCTTCGGAGTCACCTAGTGCAG,8170 fluorescence intensity (a.u.)
9,TACCGAACCTTTGGCATATTGACCCTTTTGGCCTTTTATACGGAGTCACCTAGTGCAG,12200 fluorescence intensity (a.u.)
10,TGGCGAGGAGGTGGTGGTGGTTGTGGTGGGTGCGGCCATGCGGAGTCACCTAGTGCAG,12100 fluorescence intensity (a.u.)
11,GTCCTCGTTTTTTTTTTCCTTCTCTTTTTCTTTTCCTTTTCGGAGTCACCTAGTGCAG,9450 fluorescence intensity (a.u.)
12,GTGCTCGATGCTCGATGCCCTCCTTTTCCGCCATCTTTTTCGGAGTCACCTAGTGCAG,10200 fluorescence intensity (a.u.)
13,CGCCTCTTTTCGTTTCGTTTCGCCGCCCGCTTCCGCCGCGCGGAGTCACCTAGTGCAG,23300 fluorescence intensity (a.u.)
14,TTGGGTGGGATTTAAACAGGGTATTAGTGGATAATGATGTCGGAGTCACCTAGTGCAG,9570 fluorescence intensity (a.u.)
15,CCCGTTCTAATTCAGTTTCTCCCTTTCTTACCGCATGTACCGGAGTCACCTAGTGCAG,8490 fluorescence intensity (a.u.)
16,GGGTATATACCGTGACCCTGATCGCCACACCGACCGGATACGGAGTCACCTAGTGCAG,13600 fluorescence intensity (a.u.)
17,CTCTACTTCTAATGTTCCTTATTTTTTTTCCGAGTTTCTACGGAGTCACCTAGTGCAG,9390 fluorescence intensity (a.u.)
18,TCCATTGACACCGGCACACGCACACGCACACCCGCACCGCCGGAGTCACCTAGTGCAG,8960 fluorescence intensity (a.u.)
19,AAACAGACCCTTAATATGCTATATTTGTCTCCAATAAAACCGGAGTCACCTAGTGCAG,8480 fluorescence intensity (a.u.)
20,AGTTTTCTTTGTTCACCTACCGTTTTTTTAGCACGTAGTTCGGAGTCACCTAGTGCAG,10500 fluorescence intensity (a.u.)
21,TTTATTAAACCTAGTTAATCCATTGTTAGCAAATATTTAACGGAGTCACCTAGTGCAG,23300 fluorescence intensity (a.u.)

row,Sequence,binding signal
1,CTGCGGGAGGACGGGTCCGGGGCGGGGTCCGGGTCGGTGCCGGAGTCACCTAGTGCAG,9780 fluorescence intensity (a.u.)
2,GACACTGTTGACTTTTTAGCACATATTTGACCGTTCGTCTCGGAGTCACCTAGTGCAG,21300 fluorescence intensity (a.u.)
3,TCGAAATGTTTGACGCCGTTGACTTTTTAAGTATATGTTTCGGAGTCACCTAGTGCAG,29200 fluorescence intensity (a.u.)
4,TAGGTCTGCTTCAGAGATGGGGTTAGGGTTAGATTTGTTCCGGAGTCACCTAGTGCAG,14000 fluorescence intensity (a.u.)
5,AGATTACGCCGTTAACTTTTTCTCACATGTTTGACCATTCCGGAGTCACCTAGTGCAG,11000 fluorescence intensity (a.u.)
6,GTTGGTTGGCTGTTCCTTGCTTTCATCCAGCTAGCTACTGCGGAGTCACCTAGTGCAG,10500 fluorescence intensity (a.u.)
7,GTCGGGGAGGTCGGGGTCAGGGAGGTCGGGGCCGGTGATGCGGAGTCACCTAGTGCAG,18900 fluorescence intensity (a.u.)
8,CAGCCATCGCCTCCCCGACTCCCGTCGTTGTCCACCCCGTCGGAGTCACCTAGTGCAG,8260 fluorescence intensity (a.u.)
9,GTCTCTCTCACCGTCTCCGTGCTCCTCCGCCGCCCAAGGGCGGAGTCACCTAGTGCAG,12900 fluorescence intensity (a.u.)
10,CACTAATTTTGCCTTTGTGCCTTTTACTATTGCGCATCACCGGAGTCACCTAGTGCAG,10200 fluorescence intensity (a.u.)
11,GGAGGTGGGAGTGGGCAGTGGCTCGGCTCGTCGTCCTGGGCGGAGTCACCTAGTGCAG,8780 fluorescence intensity (a.u.)
12,AATGTTGTCCTGTCGGCTGCTTCTGCTCCAACGTCAAGTTCGGAGTCACCTAGTGCAG,8140 fluorescence intensity (a.u.)
13,ACTCCTACAGTAGTGACTTGAGTAGCGCTTCTTTTTTCCACGGAGTCACCTAGTGCAG,9440 fluorescence intensity (a.u.)
14,GCTAGGGTTTTTGGGTTCACTTTGAGGCTGTTTGGTTGGTCGGAGTCACCTAGTGCAG,15100 fluorescence intensity (a.u.)
15,TCCACCTTTTCATCAATATAGTCATGCATTAATACAGTCACGGAGTCACCTAGTGCAG,8670 fluorescence intensity (a.u.)
16,CAGTGTAGGGGAGAGAGAGAGAGAGTGGGGTAGAGGGATGCGGAGTCACCTAGTGCAG,8980 fluorescence intensity (a.u.)
17,CCGGCAAAAGTCTCTCCATCTTGTCATCGTCTTCTCCAGCCGGAGTCACCTAGTGCAG,8410 fluorescence intensity (a.u.)
18,CGTAGGTAAGTAGGGTTATTATAGTTATTTGTGTATATATCGGAGTCACCTAGTGCAG,9300 fluorescence intensity (a.u.)
19,GCCTATTTTTTCGTACGGAGTTGGCTTGTAGTAGTTGCATCGGAGTCACCTAGTGCAG,8950 fluorescence intensity (a.u.)
20,GTCGTCCAATGGCATGCCTCGCCCTGATTTTTATCGGGCCCGGAGTCACCTAGTGCAG,12700 fluorescence intensity (a.u.)
21,AATTTTTTTCCTCTCCTGTTTTGTGCCCTTGATATTATGTCGGAGTCACCTAGTGCAG,13400 fluorescence intensity (a.u.)
